An excerpt weighted towards active compounds, which were near 2.4% of everything screened.
UHRF1 MBD2 ctr = human UHRF1 methylated DNA binding inhibitors. Q96T88. UHRF1 binding to methylated oligo, TR-FRET. inhibition, % at 4.4 µM. 370,000 compounds, 0.75% hits. AID 687016; in the data active means inhibition above about 21%;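 further: UHRF1 SRA domain binding a hemimethylated CpG hairpin DNA probe; 0% = median of test compound wells and 100% = reference inhibitor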
PLCg1 inh = blocks human PLC-gamma1 enzyme activity | P19174 | 370,000 compounds, 0.84% hits | inhibition, % at 12.2 µM | purified PLC-gamma1, fluorogenic substrate, fluorescence | AID 720700; in the data active means inhibition above about 9.5%
LEDGF integ inh = blocks HIV-1 LEDGF/p75-dependent DNA integration; TR-FRET IN-LEDGF/p75 DNA integration, Eu/Cy5; inhibition, % at 3.7 µM; 370,000 compounds, 0.64% hits;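 active means inhibition above the screen-wide mean plus 3 SD, cut at about 13% in these data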;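 further: signal is the Cy5 over europium emission ratio at 671 and 618 nm; 0% = plate median of compound wells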
PLCb3 inh = inhibitors of human phospholipase C beta3; Q01970; Purified PLC-beta3, fluorogenic substrate, fluorescence; inhibition, % at 12.2 µM; 370,000 compounds, 0.18% hits; AID 720704; in the data active means inhibition above about 11%;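 further: 0% = median of compound wells on plate and 100% = full blocker control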
MBD2 DNA inh = blocks human MBD2 binding to methylated DNA | 370,000 compounds, 0.31% hits | inhibition, % at 4.4 µM | Q9UBB5 | AID 686964 | TR-FRET, MBD2 binding to methylated oligonucleotide; in the data active means inhibition above about 13%
IN multimer up = HIV-1 integrase multimerization activation, counter-screen. activation, % at 7.7 µM. TR-FRET HIV-1 integrase multimerization, biochemical. shares compounds with LEDGF integ inh. 2,000 compounds, 17% hits; in the data active means activation above about 8.9%
TRFRET interf = optically interferes with TR-FRET readout in LEDGF counter-screen | shares compounds with LEDGF integ inh | TR-FRET optical interference counterscreen, HIV-1 IN multimerization | inhibition, % at 7.7 µM | 2,000 tested, under 10 active | AID 1053135;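 active means inhibition above the mean over all tested compounds plus 3 SD, which no compound reached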;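 further: 0% = integrase with antibodies and DMSO and 100% = antibodies without integrase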
LEDGF integ conf = confirmation of HIV-1 LEDGF/p75-dependent integration inhibitors; 2,000 compounds, 36% hits; shares compounds with LEDGF integ inh; TR-FRET LEDGF/p75-dependent HIV-1 integration, biochemical; inhibition, % at 3.7 µM; in the data active means inhibition above about 14%
* = called active by the depositor; / = no result given.

SMILES	UHRF1 MBD2 ctr	PLCg1 inh	LEDGF integ inh	PLCb3 inh	MBD2 DNA inh	IN multimer up	TRFRET interf	LEDGF integ conf
C(#CC1=CCCCC1)CNCc1ccccc1	1.2	-0.8	-1.2	0.9	1.8	/	/	/
CCN(CC(=O)Nc1cccc(S(=O)(=O)N2CCCC2)c1)CC(=O)Nc1ccccc1OC	-1.0	-1.6	2.8	-5.1	-1.6	/	/	/
COc1ccccc1CCNC(=O)CSc1nc2c([nH]1)c(=O)n(C)c(=O)n2C	-0.7	-4.5	-3.8	1.1	-0.3	/	/	/
CCOC(=O)c1ccc(N2C(=O)c3n[nH]c(-c4ccco4)c3C2c2cccc([N+](=O)[O-])c2)cc1 (stereo not drawn)	-2.1	13.4*	15.9*	1.9	-4.8	-1.1	5.8	9.7
Cc1cc(NC(=O)CSc2nc(C3CC3)nc3sc(C)c(C)c23)no1	0.8	0.0	16.9*	-1.3	-2.5	15.6*	-55.3	-8.2
Cc1ccc(S(=O)(=O)NC[C@@H]2C[C@H](c3ccccc3)ON2S(=O)(=O)c2ccc(C)cc2)cc1	1.0	-1.2	-2.1	-2.8	-3.8	/	/	/
C[C@H](O)[C@@H]1C(=O)N2CCc3c([nH]c4c(-c5ccc6c(c5)OCO6)cccc34)[C@@H]2C[C@@H]1N(C)C(=O)c1ccccc1F	1.0	-12.8	-3.9	-13.2	4.1	/	/	/
Cc1cccc(NC(=S)N(CCN(C)C)C(C)c2ccccn2)c1 (stereo not drawn)	1.9	-0.2	92.1*	-84.1	4.2	-2.2	11.3	-4.7
O=C(Cn1cnc2c(nnn2-c2ccccc2)c1=O)NCc1ccc(F)cc1	32.5*	4.8	15.2*	0.4	7.1	5.8	-29.0	3.2
CC(C)(CO)NCc1cc(Br)ccc1OCc1ccccc1	2.5	-0.9	-3.5	1.8	2.6	/	/	/
Cc1ccc(S(=O)(=O)Nc2cc(C(C(=O)OC(C)C)C(=O)C(F)(F)F)c(O)c3ccccc23)c(C)c1 (stereo not drawn)	-4.7	-15.4	13.6*	-18.8	1.8	0.8	-4.0	-1.1
Cc1csc(NC(=O)c2cc(-c3ccco3)nc3ccccc23)n1	14.0	-40.4	26.0*	-57.0	5.4	11.2*	-56.2	48.0*
O=C1NC(=Nc2ccccc2)S/C1=C\C=C\c1ccco1	12.5	-25.5	34.4*	-36.9	4.5	15.9*	-57.1	58.1*
C=CCN(C)CC#Cc1ccc(C)cc1	0.9	-0.5	-1.7	-2.4	4.8	/	/	/
c1cncc(-c2nc(NCCCn3ccnc3)c3ccccc3n2)c1	-1.6	-8.3	4.2	-15.2	4.2	/	/	/
O=C(Nc1ccc(F)cc1F)c1cccn1-c1ncc(C(F)(F)F)cc1Cl	-2.1	-1.5	1.8	2.7	-6.4	/	/	/
CC(=O)N(/N=C1\Sc2ccccc2C1=O)c1cccc(C)c1	-10.6	-3.5	22.2*	-4.7	-6.1	-0.9	3.2	50.9*
O=C(NCCCO)c1ccc2nc(-c3ccco3)c(-c3ccco3)nc2c1	17.3	-262.9	53.3*	-372.2	-4.9	50.1*	-177.6	70.2*
O=C(CCn1nnc(-c2cccs2)n1)NCc1ccco1	-0.3	1.2	1.7	1.5	-4.5	/	/	/
CN1[C@@H](Cc2ccccc2)COc2cc(N3CCCC3)ccc2S1(=O)=O	-1.1	-0.9	-2.9	-1.9	-1.8	/	/	/
CC(C)(C)c1ccc(-c2cn(C[C@H](Cc3ccccc3)n3c(=O)c4ccccc4n3Cc3ccco3)nn2)cc1	3.3	-16.0	-1.2	-32.4	1.0	/	/	/
COc1ccc(C2C(C#N)=C(N)Oc3c2c(C)nn3-c2ccccc2)cc1Cn1nc(C)c([N+](=O)[O-])c1C (stereo not drawn)	-3.8	5.1	-0.8	0.9	-6.3	/	/	/
CC(C)(C)C(=O)Nc1ccc(/C=C/C(=O)c2ccco2)cc1	-4.2	-125.5	34.1*	-180.3	-3.5	0.3	-1.3	-3.5
N[C@H](C(=O)Nc1ccc(Cl)cc1C(=O)c1ccc[nH]1)c1ccccc1	11.4	-1.6	-1.1	-6.5	4.8	/	/	/
O=C(CSc1nc2ccccc2o1)N/N=C/c1ccc(O)c(O)c1	3.8	2.3	16.5*	-9.3	-3.0	62.2*	-221.5	72.9*
